# High-throughput results: PubChem, Columbia University Molecular Screening Center
# VCAM1 pot – TNF alpha stimulated VCAM1 expression potentiation; 93,000 compounds, 0.19% hits; HUVEC TNFa-stimulated VCAM-1 immunofluorescence, high-content imaging; scaled per plate to unstimulated/TNFa-only wells; AID 808; activation, % at 2 µM;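 active means activation above the screen mean plus 3 SD, with well images confirming the hit on visual review, cut at about 28% in these data, passing the limit was not always enough; inconclusive means activation above that limit but images do not confirm it; inactive means activation not above that limit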;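 further: signal is the number of cytoplasmic VCAM-1 stained grains per positive cell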
# VCAM1 pot confirm – potentiators of TNFa-induced VCAM1 expression, confirmation, imaging, HUVEC, triplicate retest; shares compounds with VCAM1 pot; HUVEC TNFa-stimulated VCAM-1 immunofluorescence imaging; activation, % at 2 µM; 230 tested, under 10 active;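 active means activation above 30% in triplicate retests at 2 µM, then confirmed by visual review of the well images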;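 further: scaled per plate between unstimulated and TNFa-stimulated DMSO control wells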
# Starred values were filed as active, the others as inactive; ? = inconclusive. Shown is part of a subset that was picked to be rich in hits.
SMILES,VCAM1 pot,others
CC1CN(C(NC(=O)C(C)(C)C)C(Cl)(Cl)Cl)CC(C)O1 (stereo unspecified),2,
O=S(=O)(NCc1ccccc1)c1ccc(S(=O)(=O)N(Cc2ccccn2)C2CCCC2)cc1,?,VCAM1 pot confirm=-13
Cc1cc(NC(=O)COc2ncnc3sc(C)c(C)c23)no1,20,
N/C(=N\OC(=O)c1ccc(Br)cc1)c1ccccc1,58*,VCAM1 pot confirm=-15
COc1ccc2c(C(=O)CN(C)C3CCCCC3)c[nH]c2c1,-7,
CCN(CC)CC(C(=O)N(CC)CC)P(=O)(c1ccccc1)c1ccccc1 (stereo unspecified),-6,
COCCNC(=O)c1ccccc1NC(=O)c1ccccc1N(C)S(=O)(=O)c1ccccc1,32*,VCAM1 pot confirm=-5
CSC1=C(C#N)C(c2ccc(C)s2)CC(=O)N1 (stereo unspecified),0,
Cc1ccccc1Cn1nnc2c1C(=O)c1ccccc1C2=O,46*,VCAM1 pot confirm=-13
COc1ccc(CN2CCN(S(=O)(=O)c3ccccc3)CC2)c(OC)c1,6,
CCOC(=O)CC(=O)CSc1ccc2nnc(-c3ccc(F)cc3)n2n1,-1,
Cc1ccccc1/C(N)=N/OC(=O)/C=C/c1ccccc1,38*,VCAM1 pot confirm=-13
O=C(Cc1ccccc1)Nc1cccc(N2CCCC2)c1,38,
COc1ccc(CCNC(=O)NC23CC4CC(CC(C4)C2)C3)cc1OC,9,
COCc1cc(Sc2c(Cl)cccc2Cl)nc(-c2ccccc2)n1,8,
Cc1cc(C(F)(F)F)nn1CC(=O)Nc1ccc(Br)c2cccnc12,-6,
COC(=O)c1cnn(C(=O)c2cc(OC)ccc2Br)c1N,1,
Cc1nc2ncnn2c(N2CCN(C(=O)Cc3cccs3)CC2)c1C,-1,
CCCCOC(=O)n1c(SCC(=O)N(C)C)nc2ccccc21,16,
CN(c1cccc(NC(=O)CN(c2ccc(C34CC5CC(CC(C5)C3)C4)cc2)S(C)(=O)=O)c1)S(C)(=O)=O,1,
CCN(CC)c1ccc2c(c1)OC(N)=C(C#N)C2c1cccnc1 (stereo unspecified),-39,
O=C1CC(c2ccccc2)Cc2nc3ncnn3cc21 (stereo unspecified),-60,
CCCCOC(=O)Nc1nc(CC(=O)OCC)cs1,?,VCAM1 pot confirm=-7
CCOC(=O)N1CCN(CC(=O)Nc2ccc(C)c(Br)c2)CC1,-17,
Clc1cccc(OCCn2cncn2)c1Cl,?,VCAM1 pot confirm=-10
SMILES,VCAM1 pot,others
O=C(NCc1ccco1)c1ccccc1F,1,
CC(NC(=O)c1ccco1)C(c1cccs1)N1CCOCC1 (stereo unspecified),8,
CCn1ncc(/C=C/C(=O)Nc2c(C)nn(Cc3ccc(Cl)cc3Cl)c2C)c1C,5,
NC(=O)C1CCN(C(=O)CSc2nc3ccccc3o2)CC1,3,
CCOC(=O)c1c(-c2ccc(Cl)cc2)cn2ccccc12,-4,
C#CC1(O)CC(C)NCC1(C)CCC#N (stereo unspecified),-10,
O=C1CN=C(Nc2cccc(C(F)(F)F)c2)N1C1CCCC1,7,
Cc1oc(-c2ccccc2F)nc1CN1CCC(C(=O)NC2CC2)CC1,8,
CC1(C)Cc2c(sc(NC(=O)c3ccc(Br)o3)c2C#N)CO1,-2,
Cc1nc2sc(C(c3cccc(F)c3)N3CCCC(C)C3)c(O)n2n1 (stereo unspecified),-2,
COc1cccc(OC)c1NC(=O)CN1CCC(NC(=O)c2cccc(F)c2)CC1,-100,
CCOc1ccc(-c2nnn(CC(=O)c3ccc4c(c3)OCCO4)n2)cc1,84*,VCAM1 pot confirm=-20
NC(=O)c1ccccc1N=Cc1ccccn1,40*,VCAM1 pot confirm=-13
COc1ccc(C2/C(=C(\O)c3cccc(OC)c3)C(=O)C(=O)N2c2ccccn2)cc1 (stereo unspecified),3,
COc1ccc(OC)c(-n2c(-c3cccc(O)c3)n[nH]c2=S)c1,-7,
Cc1nonc1NCn1nnc2ccccc21,0,
O=S(=O)(c1ccc2c(c1)nc(COc1ccc(Cl)cc1)n2CC1CCCO1)N1CCOCC1 (stereo unspecified),-5,
CN(Cc1ccccc1)S(=O)(=O)c1ccc(NC(=S)NC(=O)C2CCCC2)cc1,-48,
Cc1cc(C)n(-c2ccc(C(=O)Oc3ccc4c(c3)OCO4)cc2)n1,23,
CCNc1nc(NCC)nc(N2CC(=O)N(CC(=O)OCC)C2=N)n1,-17,
Cn1nc(C(F)(F)F)c(C(=O)Nc2ccc(F)cc2F)c1Sc1ccc(C(F)(F)F)cc1,6,
CCOC(=O)CNC(=O)c1cn(CC(C)C)c(=O)c2cc(OC)c(OC)cc12,55*,VCAM1 pot confirm=-13
O=C(NCCN1CCN(c2ccccc2F)CC1)C1CCCN(S(=O)(=O)c2cnc[nH]2)C1 (stereo unspecified),5,
c1ccc(SCc2nc3ccccc3[nH]2)nc1,13,
CC(C)(C)NS(=O)(=O)c1ccc(CCC(=O)N2CCCCC2)cc1,-27,
SMILES,VCAM1 pot,others
O=C(CN1C(=O)c2cccnc2C1=O)c1ccccc1,8,
Cc1ccc(Sc2ncccc2COC(=O)Nc2ccccc2)cc1,14,
Cc1cc(=O)cc(C)n1-c1ccccc1N1CCOCC1,21,
CCCCCCNC(=O)CC(c1ccccc1)c1cc(Br)ccc1O (stereo unspecified),10,
COC(=O)CSCC(=O)Nc1cc2c(cc1C(C)=O)OCO2,4,
COc1ccc(C(=S)N2CCN(C)CC2)cc1Br,38*,VCAM1 pot confirm=-22
COc1ccc(/C=N\NS(=O)(=O)c2ccc(Cl)cc2)cc1COc1ccccc1[N+](=O)[O-],2,
COC1(OC)C(/C=C/c2ccc(C)cc2)C(C#N)(C#N)C1(OC)OC (stereo unspecified),-5,
O=C(C1CCN(S(=O)(=O)N2CCCC2)CC1)N1CCCCC1,3,
CCOc1ccc(C=O)cc1CN1CCCCC1,-95,
COc1ccc(-c2cc(O)cc(O)c2)cc1,-1,
CN1CCN(c2ccccc2NC(=O)c2ccc(OCc3ccccc3)cc2)CC1,7,
CC(=O)c1c(C(C)=O)c(C)n(-c2nc(-c3ccccc3)c(C)s2)c1C,-12,
Cc1nn(Cc2ccc([N+](=O)[O-])cc2)c(=O)n1-c1cccc(F)c1,-9,
CC(=O)Nc1ccc(S(=O)(=O)N2CCN(C(=O)c3cccnc3)CC2)cc1,6,
COC(=O)c1ccc(C)c(NC(=O)C2COc3ccccc3O2)c1 (stereo unspecified),-7,
O=C(N/N=C/c1c(Nc2cccc(C(F)(F)F)c2)nc2ccccn2c1=O)c1ccccc1,1,
C/C(=N\NC(=O)Cc1cccn1C)c1ccc2ccccc2c1,?,VCAM1 pot confirm=-4
CC(C)[C@H](NC(=O)OC(C)(C)C)c1nnc(SCc2cccc(F)c2)o1,2,
CN(C)S(=O)(=O)c1cccc(NC(=O)Cn2cnc3ccccc3c2=O)c1,-6,
COC(=O)C(C)Sc1nc(-c2ccc(OC)cc2)nc2c1c(=O)n(C)c(=O)n2C (stereo unspecified),32,
COc1ccc(NC(=O)/C(Cl)=C(/Cl)S(=O)(=O)Cc2ccc(C)cc2)cn1,-51,
COCc1nc2ccccc2n1CCCOc1ccccc1,?,VCAM1 pot confirm=-16
Cc1ccc(NC(=O)C2CCN(S(=O)(=O)c3c(C)[nH]c(=O)[nH]c3=O)CC2)cc1,0,
O=C(Oc1ccc(Cl)cc1N1C(=O)CCC1=O)c1ccco1,-9,
SMILES,VCAM1 pot,others
CCOc1ccccc1N(CC(=O)N1CCCCCC1)S(C)(=O)=O,2,
CCCCCCCC1CC(CSc2ncn[nH]2)OC1=O (stereo unspecified),89*,VCAM1 pot confirm=-14
S=C(NN=C1CCCCCC1)Nc1ccc(Cl)cc1,35*,VCAM1 pot confirm=-25
O=S(=O)(NCc1cc(-c2ccccc2Cl)no1)c1ccc(Cl)cc1,-3,
CCc1ccccc1NC(=O)c1nnn(CC(=O)Nc2cccc(C)c2C)c1N,-4,
CCOc1ccc(S(=O)(=O)NCCC(=O)NCc2ccco2)cc1,1,
COC(=O)c1ccc(CNC(=O)CSc2nc3sc(C)c(C)c3c(=O)n2C)o1,-26,
O=C(NCc1ccco1)c1sc2cc(F)ccc2c1Cl,44*,VCAM1 pot confirm=-10
COc1ccc(C(=O)Nn2c(C)nnc2-n2nc(C)cc2C)cc1OC,43*,VCAM1 pot confirm=-13
